The whole screen tested about 310,000 compounds, of which about 14,000 (4.5%) showed an effect of 50% or more. The effect is printed as a negative number. The sample as a whole holds a higher share of strong results than the screen did. Where a SMILES comes first, the peptide text is derived from it. The star is where a group is joined. PhAc = O=C(Cc1ccccc1)*; OBn = c1ccc(CO*)cc1
biological target: human ether-à-go-go-related gene (hERG) potassium channel (human, UniProt Q12809); experiment: primary screen, population patch clamp on CHO cells stably expressing hERG; higher = less effect of the substance
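Note: peak tail current of the secondary pulse compared with the same well before compound.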

Sequence of human ether-à-go-go-related gene (hERG) potassium channel (Q12809 whole entry, looked up): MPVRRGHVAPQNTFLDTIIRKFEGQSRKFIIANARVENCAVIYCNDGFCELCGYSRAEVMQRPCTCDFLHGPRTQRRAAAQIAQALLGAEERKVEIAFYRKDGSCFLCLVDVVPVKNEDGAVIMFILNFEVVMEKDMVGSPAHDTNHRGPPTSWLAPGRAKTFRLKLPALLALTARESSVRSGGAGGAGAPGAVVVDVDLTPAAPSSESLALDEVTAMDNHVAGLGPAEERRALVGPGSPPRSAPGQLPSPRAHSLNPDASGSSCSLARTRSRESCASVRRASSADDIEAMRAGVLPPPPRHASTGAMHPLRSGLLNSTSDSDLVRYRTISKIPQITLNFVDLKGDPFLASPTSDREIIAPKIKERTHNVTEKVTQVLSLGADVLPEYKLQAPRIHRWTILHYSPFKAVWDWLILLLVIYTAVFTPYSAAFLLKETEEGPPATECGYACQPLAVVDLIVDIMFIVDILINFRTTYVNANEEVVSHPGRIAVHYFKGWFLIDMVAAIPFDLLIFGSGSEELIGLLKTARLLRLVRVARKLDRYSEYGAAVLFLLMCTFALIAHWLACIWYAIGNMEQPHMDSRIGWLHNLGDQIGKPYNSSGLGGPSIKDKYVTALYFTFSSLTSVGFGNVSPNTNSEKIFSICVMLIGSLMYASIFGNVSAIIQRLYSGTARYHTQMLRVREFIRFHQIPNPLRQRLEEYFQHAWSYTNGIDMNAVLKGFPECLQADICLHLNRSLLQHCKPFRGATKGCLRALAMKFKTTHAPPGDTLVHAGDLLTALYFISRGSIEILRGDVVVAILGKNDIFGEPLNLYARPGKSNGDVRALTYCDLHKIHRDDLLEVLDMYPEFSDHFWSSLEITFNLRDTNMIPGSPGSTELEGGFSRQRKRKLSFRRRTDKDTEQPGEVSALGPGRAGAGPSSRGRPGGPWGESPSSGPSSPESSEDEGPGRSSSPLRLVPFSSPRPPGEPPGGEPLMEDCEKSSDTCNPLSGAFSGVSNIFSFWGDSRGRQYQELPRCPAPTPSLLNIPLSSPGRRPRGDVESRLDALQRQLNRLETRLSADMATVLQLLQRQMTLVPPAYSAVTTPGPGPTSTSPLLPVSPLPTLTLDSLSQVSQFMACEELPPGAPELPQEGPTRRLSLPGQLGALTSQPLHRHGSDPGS

Row | SMILES | hERG current change (%, negative = inhibition) at 10uM [%]
1 | Cc1nn(Cc2ccccc2)c(=O)n1N(C)c1ncc(C(F)(F)F)cc1Cl | -7.74
2 | COc1ccc(C(=O)NC2CC2)cc1OC1CCN(Cc2ccccc2O)CC1 | -102
3 | Cc1cccc(Nc2nc(N)c([N+](=O)[O-])c(N3CCC(C)CC3)n2)c1 | -15.7
4 | CCOC(=O)c1ccc(NC(=O)c2cc(C)nn2-c2ccccc2)cc1 | -7.01
5 | O=C(CN1CCC(NC(=O)Nc2ccccc2)CC1)Nc1cccc([N+](=O)[O-])c1 | -40.6
6 | CCC1(C)Cc2ccccc2-c2nc(NCCO)n(-c3ccc(C)cc3)c(=O)c21 (centres unmarked) | -25.1
7 | CCOC(=O)c1c(C)oc2ccc(O)c(CN3CCCCC3)c12 | -37.4
8 | O=C(COC(=O)C1CCCN1C(=O)c1cccs1)Nc1ccc2c(c1)OCO2 (centres unmarked) | -11.9
9 | COc1ccc(OC)c(NC(=O)COC(=O)c2ccc(S(=O)(=O)N3CCOCC3)cc2)c1 | -15.3
10 | O=C(CNC(=O)Cc1ccccc1)NCC(=O)OCc1ccccc1 (PhAc-Gly-Gly-OBn) | 12.4
11 | O=C(COC(=O)c1cc(S(=O)(=O)N2CCCC2)ccc1O)Nc1ccc(S(=O)(=O)N2CCOCC2)cc1 | 23.6
12 | C=CCNC(=O)c1ccccc1NS(=O)(=O)c1ccc(SC)cc1 | -6.5
13 | COc1cccc(C2C=C(c3ccc(OC)cc3OC)Nc3nnnn32)c1 (centres unmarked) | 1.76
14 | Cc1nc(CN(C)C(=O)C2CCC(=O)N(CCc3cccc(F)c3)C2)cs1 (centres unmarked) | -7.62
15 | COc1ccc2c(c1)OC[C@H]1[C@H]2N2C(=O)CN(CC3CCCO3)C(=O)[C@@]2(C)[C@H]1c1ccccc1 (some centres unmarked) | -1.62
16 | CCOC(=O)C1(CCOc2ccccc2)CCN(Cc2cnc(C)[nH]2)CC1 | -48.3
17 | CC(=O)NC1C(Oc2ccccc2C)OC2COC(c3ccco3)OC2C1O (centres unmarked) | 3.59
18 | O=C(Nc1ccnn1C1CCN(C/C=C/c2ccccc2)CC1)c1ccccc1 | -73.7
19 | CCN1CCN(C(c2cccs2)C(C)NC(=O)CC(C)C)CC1 (centres unmarked) | -6.37
20 | COc1ccc(C(=O)N2CCN(C3CCCCC3)CC2)c(OC)c1 | -73.6
21 | COc1ccc(S(=O)(=O)N2CCN(C(=O)c3ccc([N+](=O)[O-])o3)CC2)cc1 | -51.3
22 | COC(=O)C1=C(O)/C(=C\c2ccc(CNC(=O)C(=O)Nc3ccc(C)c(C)c3)o2)N=C1C | -17.8
23 | COc1cccc(CN2CCCCC2c2cccnc2)c1 (centres unmarked) | 3.01
24 | C=C1SC(=Nc2c(C)cccc2Cl)N(C(=O)c2sc3ccccc3c2Cl)C12CCCCC2 | 25.8
25 | O=C(N/N=C/c1ccc(O)cc1O)C(=O)N/N=C/c1ccc(O)cc1O | 14.1
26 | CCOC(=O)/C(C#N)=C\C=C1C=CN(C)C=C1 | 0.0919
27 | Nc1c(C(=O)NCCN2CCOCC2)c2nc3ccccc3nc2n1Cc1ccco1 | -68.8

Row | SMILES | hERG current change (%, negative = inhibition) at 10uM [%]
28 | Cc1noc(C)c1S(=O)(=O)Nc1ccc(C(=O)N2CCN(c3cccc(Cl)c3)CC2)cc1 | -4.16
29 | Cc1cccc(OCC(=O)NCc2ccccc2)c1 | 13.6
30 | Nc1c(C(=O)O)cnc2nc(N3CCOCC3)nn12 | 21.7
31 | COCCNC(=O)c1ccc2c(c1)S(=O)(=O)c1cc(Cl)ccc1C2=O | -3.38
32 | O=c1[nH]c(=O)n(Cc2ccco2)c(O)c1C=NC1CCN(Cc2ccccc2)CC1 | -59.2
33 | CS(=O)(=O)c1nc(S(=O)(=O)c2ccc(Cl)cc2)c(NCCCN2CCOCC2)s1 | -46.8
34 | Br.CC(C)(C)C(=O)Cn1c(=N)n(Cc2ccccc2Cl)c2ccccc21 | -49.2
35 | CN(c1ccc(OCC(=O)N2CCOCC2)cc1)S(=O)(=O)c1ccc(F)cc1 | -9.15
36 | CCCn1cnc2cc(NCc3ccccn3)ccc21 | -18.8
37 | NS(=O)(=O)c1ccc(CCNC(=O)C2CCCN(S(=O)(=O)c3cccnc3)C2)cc1 (centres unmarked) | -4.22
38 | O=[N+]([O-])c1cccc(CN2CC=C(c3ccc(F)cc3)CC2)c1 | -39.2
39 | CCOCCCNC(=O)CN1N=C(c2ccc(C)cc2)CCC1=O | -73.9
40 | Cc1cc(NNC(=O)Nc2cccc(Cl)c2)nc2c1c(C)nn2C | 3.56
41 | CCOc1ccc(/C=N/Nc2nc(N3CCCC3)nc(N3CCCC3)n2)cc1OC | -12
42 | CCC(=O)N(CCc1ccccc1)Cc1cc2cccc(C)c2[nH]c1=O | -14.4
43 | Cc1ccc(C(=O)NCCNC(=O)c2ccc(C)nc2)cc1 | 5.21
44 | CCCCc1ccc(N=N/C(C(=O)Nc2ccccc2OC)=C(/C)O)cc1 | -8.51
45 | CCOC(=O)c1cnc(SCC(=O)NCc2ccco2)nc1N | -14.5
46 | COc1ccc(-c2cc(C(=O)NCCCN3CCCC3=O)c3ccccc3n2)cc1 | -12
47 | COc1ccc(NC(=S)NCc2ccco2)cc1 | 9.23
48 | Cc1cc(C(=O)CSc2cccc[n+]2[O-])c(C)n1-c1ccc(Br)cc1 | -68.6
49 | COc1ccc(N2CCN(C(=O)c3cc(-c4cc(OC)ccc4OC)nc4ccccc34)CC2)cc1 | -1.23
50 | CN(Cc1ccccc1)Cc1c[nH]c2ccccc12 | -16.5
51 | CCCOP(=O)(c1ccc(N(C)C)cc1)C(O)c1ccc(Cl)cc1 (centres unmarked) | 9.5
52 | CN1CCCN(C(=O)c2ccc(Cl)s2)CC1 | -93.3
53 | CC(=O)N1CCN(C(=O)c2cccc(S(=O)(=O)N3CCN(c4ccccc4)CC3)c2)CC1 | -16.5

From PMC4336329 (PLoS ONE, 2015)
